Our source for the activity remaining values is PubChem BioAssay.

Molecules are shown by their SMILES. “And” between values parts separate entries of the source, which are not always exact repeats. Identical values can stand only once. The source made the active and inactive calls. No rule for the calls is given here.

In this test the test system is Aerobactin synthetase IucA (Klebsiella pneumoniae hvKP1). Put plainly: IucA enzyme inhibition, primary screen, biochemical, Spectrum library (AID 1346200).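 Also: 100% = wells without compound and 0% = wells lacking enzyme.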 To be noted: malachite green pyrophosphate, A620, at 8 µM, active compounds read low.
With `CC1(C)C2CC[C@]3(C)C(C(=O)C=C4[C@@H]5C[C@@](C)(C(=O)O)CC[C@]5(C)CC[C@]43C)[C@@]2(C)CC[C@@H]1OC(=O)CCC(=O)O` (some centres undefined), the activity remaining was 120% (inactive).
Under `NCCCC(O)(P(=O)(O)O)P(=O)(O)O` stands 112% (inactive); under `CC1(C)S[C@@H]2[C@H](NC(=O)[C@H](C(=O)O)c3cccs3)C(=O)N2[C@H]1C(=O)O`, 102% (inactive).
Under `CN(C)c1ccc(C(=C2C=CC(=[N+](C)C)C=C2)c2ccc(N(C)C)cc2)cc1` stands 118% (inactive).
`COc1cc2c(cc1OC)C(=O)C(CC1CCN(Cc3ccccc3)CC1)C2` (centres undefined): the activity remaining was 107% (inactive).
For the compound `COc1cc(OC)c2c(=O)c(-c3ccc4c(c3)OCO4)coc2c1`, the activity remaining is 98% (inactive).
As for `CC1(C)O[C@@H]2CC3C4C[C@H](F)C5=CC(=O)C=CC5(C)C4C(O)CC3(C)[C@]2(C(=O)CO)O1` (some centres undefined), the activity remaining was 111% (inactive).
As for `CCN1CCN(C(=O)NC(C(=O)NC2C(=O)N3C(C(=O)O)=C(CSc4nnnn4C)CSC23)c2ccc(O)cc2)C(=O)C1=O` (centres undefined), the figure is 125% (inactive); as for `O=C(O)c1cc(=O)c2ccccc2o1`, 110% (inactive); as for `O=C(O)CCNC(=O)c1ccccc1`, 103% (inactive).
In the case of `CC(=O)[C@H]1CCC2C3C[C@H](C)C4=CC(=O)CC[C@]4(C)C3[C@@H](O)C[C@@]21C` (some centres undefined), the activity remaining is 101% (inactive).
Take `CC[C@H](/C=C/C(C)C1CCC2C3CCC4=CC(=O)CC[C@]4(C)C3CC[C@]12C)C(C)C` (some centres undefined): the activity remaining was 101% (inactive).
As for `O=C1NS(=O)(=O)c2ccccc21`, the figure is 102% (inactive); as for `C=CC1=C(C)/C(=C/c2[nH]c(Cc3[nH]c(/C=C4\NC(=O)C(C)=C4C=C)c(C)c3CCC(=O)O)c(CCC(=O)O)c2C)NC1=O`, 112% (inactive).
For `O=C(O)c1cc(=O)c(O)c2c(O)c(O)ccc2c1`, the activity remaining was 90.4% (inactive).
Under `CC(=O)OC1CCC2(C)C(=CC=C3C2CCC2(C)C3CCC2C(C)/C=C/C(C)C(C)C)C1(C)C` (centres undefined) stands 125% (inactive); under `OCC(S)CS` (centres undefined), 91.4% (inactive); under `C=C1C2CC[C@@]3(C)[C@H](c4ccoc4)OC(=O)C[C@]13O[C@H]1CC(O)C(C)(C)C(CC(=O)OC)[C@@]21C` (some centres undefined), 86.1% (inactive).
As for `COC(=O)[C@@H]1OC(=O)C2OC23[C@@]1(C)CCC1[C@@]2(C)CCC(=O)C(C)(C)C2C[C@@H](OC(C)=O)[C@]13C` (some centres undefined), the figure is 112% (inactive); as for `O=C(O)CCC(=O)c1ccc(-c2ccccc2)cc1`, 115% (inactive).
`COc1c2occc2cc2ccc(=O)oc12`: the activity remaining was 124% (inactive).
Under `CC1=CC(=O)c2ccccc2C1=O` stands 117% (inactive).
Take `CCCc1nc2c(C)cc(-c3nc4ccccc4n3C)cc2n1Cc1ccc(-c2ccccc2C(=O)O)cc1`: the activity remaining is 123% (inactive).
Take `CC(=O)O[C@H]1C[C@@H](O)C(C)(C)C2C[C@@H](OC(C)=O)[C@]3(C)C(CC[C@@]4(C)[C@H](c5ccoc5)OC(=O)C5OC543)[C@]21C` (some centres undefined): the activity remaining was 104% (inactive).
For `CCCCC(CC)CN=C(N)NC(N)=NCCCCCCN=C(N)NC(N)=NCC(CC)CCCC` (centres undefined), the activity remaining was 98.4% (inactive).
As for `C=C1c2cccc(O)c2C(O)=C2C(=O)[C@]3(O)C(O)=C(C(N)=O)C(=O)[C@@H](N(C)C)[C@@H]3[C@@H](O)[C@H]12`, the activity remaining was 111% (inactive).
`Nc1c(Br)cc(Br)cc1CNC1CCC(O)CC1` (centres undefined): the activity remaining is 93.2% (inactive).
With `CCC1OC(=O)[C@H](C)C(=O)[C@H](C)[C@@H](OC2O[C@H](C)C[C@H](N(C)C)[C@H]2O)[C@](C)(OC)C[C@@H](C)C(=O)[C@H](C)[C@H]2N(CCCCn3cnc(-c4cccnc4)c3)C(=O)OC12C` (some centres undefined), the activity remaining is 121% (inactive).
Turning to `C[N+]1(C)CCCC(OC(=O)C(O)(c2ccccc2)c2ccccc2)C1` (centres undefined), the activity remaining is 111% (inactive).
As for `COc1cc(OC)c(-c2c(OC)cc(OC)cc2OC)c(OC)c1`, the activity remaining was 106% (inactive).
For `C[C@]12CCc3occc3C1CC[C@@]13C[C@@H](CCC12)[C@@](O)(CO)C3` (some centres undefined), the activity remaining is 93.4% (inactive).
In the case of `COC(=O)Nc1nc2ccc(C(=O)c3ccccc3)cc2[nH]1`, the activity remaining is 104% (inactive).
Regarding `CN[C@@H]1[C@H](OC2[C@H](O[C@H]3[C@H](O)[C@@H](O)[C@H](N=C(N)N)[C@@H](O)[C@@H]3N=C(N)N)O[C@@H](C)[C@]2(O)C=O)O[C@@H](CO)[C@H](O)[C@H]1O` (some centres undefined), the activity remaining is 108% (inactive).
In the case of `C1CCN2C[C@@H]3C[C@H](CN4CCCC[C@@H]34)[C@H]2C1`, the activity remaining was 106% (inactive) and 89.3% (inactive).
